Reference: PubChem BioAssay (Tox21)
Records with an inconclusive call do not appear. The source made the active and inactive calls. Unless noted, the call rests on the fitted dose curve.

Experiments:
[1] = biological target: Peroxisome proliferator-activated receptor delta (Homo sapiens) (UniProt Q03181); test: qHTS assay to identify small molecule antagonists of the peroxisome proliferator-activated receptor delta (PPARd) signaling pathway (AID 743215; active means well fitted inhibition curve with a large enough effect in the signal ratio in the repeat runs, not every such curve was filed as active; the % refers to the signal ratio;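 further: cells stimulated with agonist L165041 at 300 nM final during compound exposure; series mostly up to about 62 µM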)
Sequence of Peroxisome proliferator-activated receptor delta (Homo sapiens) (Q03181 whole entry, looked up): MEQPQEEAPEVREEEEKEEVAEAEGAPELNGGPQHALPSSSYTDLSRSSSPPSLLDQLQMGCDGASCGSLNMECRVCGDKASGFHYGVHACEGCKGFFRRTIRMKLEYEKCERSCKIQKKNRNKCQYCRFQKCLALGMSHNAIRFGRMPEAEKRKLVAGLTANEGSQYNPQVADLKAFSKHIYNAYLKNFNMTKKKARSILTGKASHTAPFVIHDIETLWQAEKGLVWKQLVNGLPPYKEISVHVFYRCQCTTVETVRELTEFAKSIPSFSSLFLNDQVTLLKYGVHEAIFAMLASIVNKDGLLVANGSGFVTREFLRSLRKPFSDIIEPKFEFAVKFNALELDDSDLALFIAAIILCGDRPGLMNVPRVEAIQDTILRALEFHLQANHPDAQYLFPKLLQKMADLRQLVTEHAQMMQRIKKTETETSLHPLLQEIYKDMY
In short: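 Inhibition of L165041-driven (300 nM final) PPARd signaling is scored in HEK293H UAS-bla cells. Exposure lasts 17 h at 37 C; beta-lactamase activity is then read by FRET substrate fluorescence after 2 h at room temperature.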

[2] = qHTS assay to identify small molecule agonists of the farnesoid-X-receptor (FXR) signaling pathway - cell viability counter screen (AID 743218; active means well fitted curve in the direction sought with a large enough effect in the repeat runs; an effect the other way counts as inactive or inconclusive; further: nearly all actives have a fitted effect of over 45% in size)
In short: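 Cytotoxicity counter-screen run in parallel, same wells: FXR-UAS-bla HEK 293T cells dosed 16 h at 37 C, viability read by CellTiter-Glo luminescence after 30 min at room temperature.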

[3] = qHTS assay to identify small molecule antagonists of the farnesoid-X-receptor (FXR) signaling pathway - cell viability counter screen (AID 743221; active means well fitted cell-killing curve with a large enough effect in the repeat runs, not every such curve was filed as active; further: nearly all actives have a fitted effect of over 50% in size)
In short: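 CellTiter-Glo, 30 min RT, luminescence; same wells as the LiveBLAzer FRET read. Cells: FXR-UAS-bla HEK 293T. Treatment: compound with chenodeoxycholic acid 50 uM final, 16 h at 37 C.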

[4] = qHTS assay to identify small molecule agonists of the vitamin D receptor (VDR) signaling pathway - cell viability counter screen (AID 743224; active means well fitted curve in the direction sought with a large enough effect in the repeat runs; an effect the other way counts as inactive or inconclusive; further: series mostly up to about 63 µM; nearly all actives have a fitted effect of over 50% in size)
In short: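 Viability is measured in the same wells as the VDR-bla reporter assay: after 16 h compound treatment and 2 h substrate loading, CellTiter-Glo is added and luminescence read 30 min later.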

[5] = qHTS assay to identify small molecule agonists of the NFkB signaling pathway (AID 1159509; active means well fitted curve in the direction sought with a large enough effect in the signal ratio in the repeat runs, not every such curve was filed as active; the % refers to the signal ratio; further: series mostly up to about 61 µM)
In short: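 ME-180 NFkB-bla, 2,000 cells/well, overnight plating; cpd pinned in DMSO, 5 h 37 C; B/G FRET substrate 1.5 h RT; ex 405, em 460/530 nm.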

[6] = qHTS assay to identify small molecule agonists of the NFkB signaling pathway - cell viability counter screen (AID 1159515); further: series mostly up to about 61 µM; nearly all actives have a fitted effect of over 55% in size
In short: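 Multiplexed viability readout: after the 5 hr compound exposure and 1.5 hr FRET substrate step, CellTiter-Glo reagent went into the same NFkB-bla ME-180 wells; ATP luminescence was measured after 30 min at room temperature.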

[7] = qHTS assay to identify small molecule agonists of the endoplasmic reticulum stress response signaling pathway (AID 1159516; active means well fitted activation curve with a large enough effect in the signal ratio in the repeat runs, not every such curve was filed as active; the % refers to the signal ratio)
In short: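 Tox21 10K library screened in quantitative HTS format on ESRE-bla HeLa cells, a beta-lactamase reporter under ER stress response element control; 5 hr treatment, FRET read.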

[8] = qHTS assay to identify small molecule agonists of the endoplasmic reticulum stress response signaling pathway - cell viability counter screen (AID 1159517); further: series mostly up to about 61 µM; nearly all actives have a fitted effect of over 50% in size
In short: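 ESRE-bla HeLa cells, 1,500 per well, seeded overnight then treated with compounds for 5 hr at 37 C. After the beta-lactamase read, viability in the same wells is measured by CellTiter-Glo luminescence after 30 min at room temperature.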

[9] = qHTS assay to identify small molecule antagonists of the retinoid-related orphan receptor gamma (ROR-gamma) signaling pathway - cell viability counter screen (AID 1159520; active means well fitted curve in the direction sought with a large enough effect in the repeat runs; an effect the other way counts as inactive or inconclusive; further: nearly all actives have a fitted effect of over 50% in size)
In short: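 Tet-on ROR gamma CHO cells were given compounds for 2 hr, then doxycycline hyclate at 1 uM final, and incubated 16 hr at 37 C. Viability was measured as ATP content by CellTiter-Glo luminescence.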

[10] = biological target: Nuclear receptor ROR-gamma (Homo sapiens) (UniProt P51449); test: qHTS assay to identify small molecule antagonists of the retinoid-related orphan receptor gamma (ROR-gamma) signaling pathway (AID 1159521; active means well fitted curve in the direction sought with a large enough effect in the repeat runs; an effect the other way counts as inactive or inconclusive)
In short: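 Readout: ONE-Glo luciferase luminescence, 30 min at room temperature. System: Tet-on RORγ CHO, RORE-LUC. Sequence: compound 2 h, doxycycline 1 uM final, 16 h at 37 C.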

[11] = qHTS assay to identify small molecule agonists of the AP-1 signaling pathway - cell viability counter screen (AID 1159525); further: nearly all actives have a fitted effect of over 55% in size
In short: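 AP-1-bla ME-180 cells in Opti-MEM with 0.5% dialyzed FBS, compound exposure 5 h at 37 C in 15-point titration. Viability read in the same wells as ATP content by CellTiter-Glo luminescence, normalised to tetra-n-octylammonium bromide and DMSO controls.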

[12] = qHTS assay to identify small molecule agonists of the AP-1 signaling pathway (AID 1159526)
[13] = biological target: Retinoic acid receptor RXR-alpha (Homo sapiens) (UniProt P19793); test: qHTS assay to identify small molecule agonists of the RXR signaling pathway (AID 1159527); further: nearly all actives have a fitted effect of over 35% in size
Sequence of Retinoic acid receptor RXR-alpha (Homo sapiens) (P19793 whole entry, looked up): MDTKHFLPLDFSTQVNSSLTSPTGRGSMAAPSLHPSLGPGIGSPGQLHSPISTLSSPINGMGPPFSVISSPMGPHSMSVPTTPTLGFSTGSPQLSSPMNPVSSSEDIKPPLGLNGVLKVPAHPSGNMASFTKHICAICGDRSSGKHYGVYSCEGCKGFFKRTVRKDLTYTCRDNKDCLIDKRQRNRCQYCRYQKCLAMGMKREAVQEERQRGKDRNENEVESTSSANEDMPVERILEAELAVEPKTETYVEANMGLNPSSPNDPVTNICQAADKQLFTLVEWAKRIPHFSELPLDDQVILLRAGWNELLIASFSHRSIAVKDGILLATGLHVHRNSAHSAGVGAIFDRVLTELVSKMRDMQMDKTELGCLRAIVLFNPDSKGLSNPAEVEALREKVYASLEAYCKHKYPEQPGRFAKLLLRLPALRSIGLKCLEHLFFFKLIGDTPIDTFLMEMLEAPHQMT
In short: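 Reporter activation is measured as beta-lactamase activity via FRET substrate cleavage (emission 460/530 nm) in HEK 293T cells expressing an RXR-alpha-driven bla construct, following 16 hr compound exposure at 37 C.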

[14] = biological target: Peroxisome proliferator-activated receptor delta (Homo sapiens) (UniProt Q03181); test: qHTS assay to identify small molecule agonists of the peroxisome proliferator-activated receptor delta (PPARd) signaling pathway (AID 743212)
In short: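 GeneBLAzer UAS-bla HEK293H cells carrying a PPARδ construct were exposed to compounds at 37 °C. Beta-lactamase activity was read by FRET fluorescence after 2 h at room temperature with LiveBLAzer B/G substrate.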

[15] = qHTS assay to identify small molecule antagonists of the peroxisome proliferator-activated receptor delta (PPARd) signaling pathway - cell viability counter screen (AID 743213; active means well fitted curve in the direction sought with a large enough effect in the repeat runs; an effect the other way counts as inactive or inconclusive; further: nearly all actives have a fitted effect of over 50% in size)
In short: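 In this counter screen, HEK293H cells carrying a UAS-beta-lactamase reporter are co-treated with test compounds and 300 nM L165041 (final) for 17 h at 37 C; cell viability is quantified by CellTiter-Glo luminescence.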

[16] = biological target: Bile acid receptor (Homo sapiens) (UniProt Q96RI1); test: qHTS assay to identify small molecule antagonists of the farnesoid-X-receptor (FXR) signaling pathway (AID 743217; active means well fitted inhibition curve with a large enough effect in the signal ratio in the repeat runs, not every such curve was filed as active; the % refers to the signal ratio)
Sequence of Bile acid receptor (Homo sapiens) (Q96RI1 whole entry, looked up): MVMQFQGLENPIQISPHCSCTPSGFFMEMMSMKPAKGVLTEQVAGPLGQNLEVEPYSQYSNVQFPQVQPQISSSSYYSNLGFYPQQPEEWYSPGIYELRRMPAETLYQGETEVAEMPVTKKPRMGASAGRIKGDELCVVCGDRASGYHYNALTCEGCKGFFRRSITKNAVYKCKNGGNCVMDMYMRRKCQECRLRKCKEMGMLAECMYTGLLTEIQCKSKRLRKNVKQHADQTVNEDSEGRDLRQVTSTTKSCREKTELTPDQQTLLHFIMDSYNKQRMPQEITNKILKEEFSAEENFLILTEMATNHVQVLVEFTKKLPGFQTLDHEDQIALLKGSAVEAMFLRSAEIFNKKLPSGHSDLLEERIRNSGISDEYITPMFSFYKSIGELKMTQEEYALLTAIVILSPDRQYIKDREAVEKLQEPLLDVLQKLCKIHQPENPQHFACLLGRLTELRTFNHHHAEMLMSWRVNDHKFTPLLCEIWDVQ
In short: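 Antagonist mode against 50 uM (final) chenodeoxycholic acid stimulation in FXR-bla HEK 293T cells, 16 h at 37 °C. Inhibition detected as reduced beta-lactamase activity via LiveBLAzer B/G FRET fluorescence after 2 h at room temperature.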

[17] = biological target: Bile acid receptor (Homo sapiens) (UniProt Q96RI1); test: qHTS assay to identify small molecule agonists of the farnesoid-X-receptor (FXR) signaling pathway (AID 743220; active means well fitted activation curve with a large enough effect in the signal ratio in the repeat runs, not every such curve was filed as active; the % refers to the signal ratio)
In short: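 Beta-lactamase reporter under UAS control in GeneBLAzer FXR HEK 293T cells (5000/well) measured with LiveBLAzer FRET substrate after 2 h at room temperature. Compound exposure lasted 16 h at 37C.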

[18] = biological target: Vitamin D3 receptor (Homo sapiens) (UniProt P11473); test: qHTS assay to identify small molecule agonists of the vitamin D receptor (VDR) signaling pathway (AID 743222)
Sequence of Vitamin D3 receptor (Homo sapiens) (P11473 whole entry, looked up): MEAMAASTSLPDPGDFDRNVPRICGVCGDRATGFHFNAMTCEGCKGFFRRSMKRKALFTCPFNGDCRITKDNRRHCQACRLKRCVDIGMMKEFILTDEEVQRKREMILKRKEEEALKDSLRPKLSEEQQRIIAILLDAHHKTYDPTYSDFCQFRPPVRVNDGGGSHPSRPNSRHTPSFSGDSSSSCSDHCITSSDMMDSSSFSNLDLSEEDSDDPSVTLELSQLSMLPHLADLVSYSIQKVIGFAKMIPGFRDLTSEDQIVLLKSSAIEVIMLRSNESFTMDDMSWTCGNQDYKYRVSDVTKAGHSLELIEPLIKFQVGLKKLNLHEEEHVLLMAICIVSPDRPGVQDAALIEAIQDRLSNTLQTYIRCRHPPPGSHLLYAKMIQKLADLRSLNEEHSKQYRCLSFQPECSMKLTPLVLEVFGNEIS
In short: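 Quantitative HTS agonist-mode screen: compounds in DMSO were pin-transferred onto VDR-bla cells and incubated 16 h at 37C, 5% CO2. Reporter activity was detected with LiveBLAzer B/G FRET substrate after 2 h at room temperature.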

[19] = biological target: Vitamin D3 receptor (Homo sapiens) (UniProt P11473); test: qHTS assay to identify small molecule antagonists of the vitamin D receptor (VDR) signaling pathway (AID 743223; active means well fitted inhibition curve with a large enough effect in the signal ratio in the repeat runs, not every such curve was filed as active; the % refers to the signal ratio)
In short: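 After VDR-bla cells are plated and left 4 h at 37C, DMSO-dissolved compounds and 3 nM (final) calcitriol agonist are added. Incubation continues 16 h at 37C; FRET beta-lactamase substrate then develops 2 h at room temperature.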

[20] = qHTS assay to identify small molecule antagonists of the vitamin D receptor (VDR) signaling pathway - cell viability counter screen (AID 743225; active means well fitted curve in the direction sought with a large enough effect in the repeat runs; an effect the other way counts as inactive or inconclusive; further: nearly all actives have a fitted effect of over 50% in size)
In short: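 Cytotoxicity toward the VDR-bla HEK 293T line was scored by ATP-based CellTiter-Glo luminescence, read in the wells already used for the beta-lactamase readout after 16 h compound treatment under 3 nM 1-alpha,25-dihydroxyvitamin D3 stimulation.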

Measured: Potency

CC(C(=O)c1ccccc1)N(C)C (centres undefined)
not listed: [14] | [15] | [16] | [17] | [18] | [19] | [20]
inactive: all other assays above

CC1CCCCC1NC(=O)Nc1ccccc1 (centres undefined)
not listed: [13]
inactive: all other assays above

CCOP(=O)(OCC)OP(=O)(OCC)OCC
not listed: [13] | [16] | [19]
inactive: all other assays above

CN1C[C@@H](NS(=O)(=O)N(C)C)C[C@@H]2c3cccc4c3c(cn4C)C[C@H]21
not listed: [2] | [13] | [16] | [17] | [19]
inactive: all other assays above

CCCSC(=O)N(CCC)CCC
not listed: [16] | [17] | [19]
inactive: all other assays above

CC(C)CC(N(C)C)C1(c2ccc(Cl)cc2)CCC1 (centres undefined)
not listed: [2] | [14]
inactive: all other assays above

Cc1cccc(C#N)c1
not listed: [4] | [14] | [19]
inactive: all other assays above

CC(=O)C(Cl)Cl
not listed: [16] | [18] | [19]
inactive: all other assays above

C[N+](=O)[O-]
not listed: [16] | [17]
inactive: all other assays above

ClCC(Cl)Cl
not listed: [16] | [17] | [19]
inactive: all other assays above

CCC(=O)c1ccccc1
not listed: [4] | [14] | [15]
inactive: all other assays above

O=P(O)(Oc1ccccc1)Oc1ccccc1
not listed: [1] | [2] | [4] | [14] | [16] | [18] | [19]
inactive: all other assays above

CCCCOP(=O)(O)OCCCC
not listed: [2] | [13] | [18] | [19]
inactive: all other assays above

COc1cc(OC)nc(NC(=O)NS(=O)(=O)c2ncccc2OCC(F)(F)F)n1
not listed: [16] | [19]
inactive: all other assays above

CNC(=O)O/N=C(\C)SC
not listed: [2] | [16] | [17]
inactive: all other assays above

OCCSCSCCO
not listed: [16] | [17]
inactive: all other assays above

Nc1c(Br)cc([N+](=O)[O-])cc1[N+](=O)[O-]
not listed: [4] | [19]
inactive: all other assays above

Fc1cc(Br)ccc1CBr
not listed: [2]
inactive: all other assays above

O=C(O)c1ccc2[nH]cc(CCCCN3CC=C(c4ccccc4)CC3)c2c1
not listed: [2] | [4] | [16] | [17]
inactive: all other assays above

CC(C)COP(=O)(OCC(C)C)OCC(C)C
not listed: [19]
inactive: all other assays above

COc1cc(OC)nc(NC(=O)NS(=O)(=O)c2ncccc2C(=O)N(C)C)n1
not listed: [4] | [14] | [16] | [17]
inactive: all other assays above

O=C(Cc1ccccc1)OCc1ccccc1
not listed: [13]
inactive: all other assays above

N#CCCC#N
not listed: [16]
inactive: all other assays above

CCCCOC(=O)c1ccccc1N
inactive: all assays above

CN(C)CCc1ccc(O)cc1
not listed: [2] | [16] | [19]
inactive: all other assays above

CCS(=O)(=O)CCSP(=O)(OC)OC
not listed: [4] | [13] | [16] | [17] | [19]
inactive: all other assays above

COc1ncc(F)c2nc(S(=O)(=O)Nc3c(F)cccc3F)nn12
not listed: [16] | [17] | [18] | [19]
inactive: all other assays above

COC(=O)C(C)Oc1ccc(Oc2ccc(Cl)cc2Cl)cc1 (centres undefined)
not listed: [13]
inactive: all other assays above

CS(=O)(=O)c1cc(C(F)(F)F)ccc1C(=O)c1cnoc1C1CC1
not listed: [13] | [16] | [17]
inactive: all other assays above

CCSC(=O)N(CC)C1CCCCC1
not listed: [15] | [19]
inactive: all other assays above

O=[N+]([O-])c1cccc2c([N+](=O)[O-])cccc12
not listed: [13] | [16] | [17] | [18] | [19]
inactive: all other assays above

NC1=NC(=O)C(c2ccccc2)O1 (centres undefined)
not listed: [2] | [16] | [19]
inactive: all other assays above

CNC(=O)N(C)c1nc2ccccc2s1
not listed: [13] | [16] | [19]
inactive: all other assays above
